The test system of one experiment is TAB113. In words: qHTS profiling for inhibitors of Plasmodium falciparum proliferation (AID 504749). Note: nearly all actives have a fitted effect of over 60% in size. Note: potency is the fitted concentration of half-maximal effect. Particulars: P. falciparum in erythrocytes, SYBR Green DNA, 72 h; series mostly up to 28.7 µM. In outline: (§1)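 P. falciparum-infected erythrocytes (0.3% parasitemia, 2.5% hematocrit) incubated with compound 72 h at 37 C, 5% CO2. Parasite DNA detected by SYBR Green after lysis, overnight at room temperature; normalised to 0.29 uM artemisinin and DMSO.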

A further experiment deals with TAB165. The experiment is described as above. As to conditions: P. falciparum in erythrocytes, SYBR Green DNA, 72 h; series mostly up to 28.7 µM. In a few lines:
as §1

Another experiment deals with W2. The experiment is described as above. Particulars: P. falciparum in erythrocytes, SYBR Green DNA, 72 h; series mostly up to 28.7 µM. In outline: as §1
A further experiment deals with KB-3-1. In words: Cytotoxic Profiling of Annotated Libraries Using Quantitative High-Throughput Screening (AID 1296008). For max response: % is set by controls: 0 for no effect and ±100 for the full control effect. Note: nearly all actives have a fitted effect of over 60% in size. Particulars: Five cell lines viability, CellTiter-Glo ATP luminescence, 48-72 h; max response: stronger effect = lower value. In a few lines:
(§2)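 Cells exposed to compounds for 48 or 72 hr at 37 degrees Celsius. Viability read as ATP-coupled luminescence with CellTiter-Glo after 10 min at room temperature.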
In general terms: ATP-based viability assays read luminescence as a measure of living cells.

The next experiment has as its system C33A. The experiment can be described thus: Primary qHTS to identify gynecologic anti-cancer compounds using libraries of approved drugs and bioactive compounds (AID 1345084). Note: nearly all actives have a fitted effect of over 55% in size. Note: potency is the fitted concentration of half-maximal effect. Particulars: Gynecologic cancer cell panel viability, ATPlite luminescence, 48 h; series mostly up to 57.5 µM. In a few lines:
(§3)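 Cells, 1,000 per well, were allowed to settle for 16 h at 37 C before compound addition. Five concentrations were tested for 48 h, and viability was read by ATPlite luminescence after 15 min at room temperature.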
(In qHTS, concentration-response curves come from the screen itself.)

In another experiment the test system is CAOV3. The experiment is described as above. Particulars: Gynecologic cancer cell panel viability, ATPlite luminescence, 48 h; series mostly up to 57.5 µM. In a few lines: as §3
The test system of the next experiment is CASKI. Described as above. As to conditions: Gynecologic cancer cell panel viability, ATPlite luminescence, 48 h; series mostly up to 57.5 µM. In a few lines: as §3
The next experiment relates to NIH3T3. In words: Cytotoxic Profiling of Annotated Libraries Using Quantitative High-Throughput Screening (AID 1296008). For max response: % is set by controls: 0 for no effect and ±100 for the full control effect. Note: nearly all actives have a fitted effect of over 60% in size. Particulars: Five cell lines viability, CellTiter-Glo ATP luminescence, 48-72 h; max response: stronger effect = lower value. In a few lines:
as §2

In a further experiment the test system is MCC-13. The experiment can be described thus: qHTS assay to identify novel small-molecules to repurpose for Merkel cell carcinoma treatment (AID 1296009). Note: nearly all actives have a fitted effect of over 60% in size. As to conditions: MCC and control cell lines, CellTiter-Glo viability, 72 h; series mostly up to 46 µM. In outline: (§4)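 Cells were treated for 72 hr at 37 degree celsius with compounds in 8- or 11-point dose response. Viability was read by CellTiter-Glo luminescence, normalized to no-cell (cytotoxicity) and DMSO controls.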

For the next experiment, the system named is MCC-26. The description is as above. As to conditions: MCC and control cell lines, CellTiter-Glo viability, 72 h; series mostly up to 46 µM. In outline:
as §4

For a further experiment, the system named is MKL-1. Described as above. As to conditions: MCC and control cell lines, CellTiter-Glo viability, 72 h; series mostly up to 46 µM. In outline:
as §4

For another experiment, the system named is UISO. The description is as above. Particulars: MCC and control cell lines, CellTiter-Glo viability, 72 h; series mostly up to 46 µM. In a few lines:
as §4

The subject of experiment [1] is HaCat. The experiment can be described thus: Cytotoxic Profiling of Annotated Libraries Using Quantitative High-Throughput Screening (AID 1296008). For max response: % is set by controls: 0 for no effect and ±100 for the full control effect. Note: nearly all actives have a fitted effect of over 60% in size. As to conditions: Five cell lines viability, CellTiter-Glo ATP luminescence, 48-72 h; max response: stronger effect = lower value. In a few lines: as §2
Experiment [2] deals with HACAT. The experiment can be described thus: qHTS assay to identify novel small-molecules to repurpose for Merkel cell carcinoma treatment (AID 1296009). Note: nearly all actives have a fitted effect of over 60% in size. As to conditions: MCC and control cell lines, CellTiter-Glo viability, 72 h; at 44.8 µM (top of the series) unless noted. In a few lines:
as §4

The next experiment concerns MKL-2. The experiment is described as above. As to conditions: MCC and control cell lines, CellTiter-Glo viability, 72 h; series mostly up to 46 µM. In outline: as §4
Another experiment has as its system WaGa. The experiment is described as above. As to conditions: MCC and control cell lines, CellTiter-Glo viability, 72 h; series mostly up to 46 µM. In outline:
as §4

Another experiment concerns HEK293T. The description is as above. As to conditions: MCC and control cell lines, CellTiter-Glo viability, 72 h; at 44.8 µM (top of the series) unless noted. In a few lines:
as §4

The structures appear in SMILES notation. Inconclusive results are not listed. Unmarked numbers belong to inactive results. Calls of active or inactive are those of the source. Calls come from the whole dose curve; as a rule, active = well fitted curve in the direction sought with a large enough effect; inconclusive = small, poorly fitted or top-dose-only effect, or another doubt; inactive = no such curve, though single readings can be large; an effect the other way counts as inactive or inconclusive.

Regarding `CC(C)(C)CC(C)(C)c1ccc(O)c(Cc2ccc(Cl)cc2Cl)c1`, the Potency was 1120 nM (active) in the experiment on TAB113, 794 nM (active) in the experiment on TAB165 and 426 nM (active) in the experiment on W2. In addition, in the experiment on KB-3-1, the max response was -6.63%. Moreover, the Potency entry with C33A, in the experiment with CAOV3 and in the experiment with CASKI was “inactive” in each case.

Take `COc1cc2c(cc1OC)C(=O)C(CC1CCN(Cc3ccccc3)CC1)C2` (centres undefined): the Potency entry with TAB113, with MCC-13, in the experiment on MCC-26, in the experiment with MKL-1, in the experiment with UISO and in the experiment on C33A was “inactive” each time. In addition, the Potency entry in the experiment with CASKI is “inactive”. For the same compound, the values for the max response with KB-3-1 and with NIH3T3 were 1.75% and -17.7%, respectively.

Turning to `C[C@@H]1CN(CCCn2c3ccccc3c3ccccc32)C[C@H](C)N1`, the Potency in the experiment on TAB165 was 7080 nM (active); in the experiment with W2, 2390 nM (active); in the experiment with C33A, 22400 nM (active). Moreover, the max response in the experiment on KB-3-1 is 0.54%. For the same compound, the Potency result in the experiment with MCC-26 is “inactive”.

`CC(=O)O[C@H]1C[C@@H]2CC[C@@H]3[C@H](CC[C@@]4(C)[C@H]3C[C@H]([N+]3(C)CCCCC3)[C@@H]4OC(C)=O)[C@@]2(C)C[C@@H]1[N+]1(C)CCCCC1`: the max response in the experiment on KB-3-1 was 1.63%.

Consider `CN1CCN(CCCN2c3ccccc3Sc3ccc(S(=O)(=O)N(C)C)cc32)CC1`, for which the Potency in the experiment on TAB165 was 3980 nM (active); in the experiment on W2 it was 2030 nM (active). Besides, the call in the experiment on HaCat [1] and in the experiment on HACAT [2] was inactive. Further, the max response in the experiment on KB-3-1 was -2.22%. Further, the Potency result with MCC-13, with MCC-26, in the experiment with UISO, in the experiment with C33A, with CAOV3 and in the experiment with CASKI was “inactive” each time.

Turning to `CC(C)N=C(N)/N=C(\N)Nc1ccc(Cl)cc1`, the Potency result with TAB113, with MCC-13, with MCC-26 and in the experiment on MKL-1 was “inactive” in each case. In addition, in the experiment on W2, the Potency is 1280 nM (active). Besides, the results for the max response with HaCat [1] and in the experiment on KB-3-1 were 0.505% and -14.7%, respectively.

Regarding `CC1(C)CCC(NC(=O)[C@@H](N)CCC(=O)O)CC1`, the Potency entry in the experiment with TAB113, with TAB165 and in the experiment with W2 was “inactive” each time. In addition, the max response with KB-3-1 is 5%.

In the case of `CCCC(=O)Nc1ccc(OCC(O)CNC(C)C)c(C(C)=O)c1` (centres undefined), the compound was called inactive in the experiment on HACAT [2]. Also, the Potency entry with MCC-13, with MCC-26, in the experiment with MKL-1, with MKL-2, in the experiment on UISO and in the experiment with WaGa was “inactive” throughout. Further, the Potency entry in the experiment on C33A and in the experiment on CASKI was “inactive” each time.

As to `CCN1CCC[C@H]1CNC(=O)c1c(OC)ccc(Br)c1OC`, the Potency result in the experiment on TAB113, with TAB165, in the experiment on MCC-13, in the experiment on MCC-26, in the experiment with MKL-1 and with MKL-2 was “inactive” throughout. Besides, the Potency entry in the experiment on UISO, in the experiment on WaGa, with C33A and in the experiment on CASKI was “inactive” throughout. The call in the experiment on HEK293T was inactive.

Consider `O=C1CCC(c2ccc(-n3ccnc3)cc2)=NN1`, for which the Potency entry with TAB113, in the experiment with TAB165 and in the experiment on W2 was “inactive” in each case. Also, the max response in the experiment with KB-3-1 was 11.9%.

As for `N[C@H](CO)C(=O)O`, the Potency entry in the experiment on TAB113, in the experiment with TAB165 and with W2 was “inactive” throughout. In addition, in the experiment with KB-3-1, the max response was -2.03%.

Regarding `O=C(O)c1cc2cc(Cc3cccnc3)ccc2o1`, the Potency result in the experiment on TAB113, in the experiment with TAB165 and with W2 was “inactive” each time. Moreover, in the experiment on KB-3-1, the max response was 4.6%.

Regarding `Cc1cccn2c(=O)c(-c3nnn[nH]3)cnc12`, the Potency entry in the experiment with TAB113, with TAB165, with W2, in the experiment with MCC-13, in the experiment with MCC-26 and in the experiment with MKL-1 was “inactive” in each case. For the same compound, the Potency result with MKL-2, in the experiment with UISO, with WaGa, in the experiment with C33A, in the experiment with CAOV3 and with CASKI was “inactive” in each case. In the experiment with HEK293T, the outcome was “inactive [at 17.4 µM]”.

Values taken from PubChem BioAssay (NCATS).
